Measured values as given in PubChem BioAssay.
Calls of active or inactive are those of the source. Unless noted, the rule behind the calls is not given here.

Columns and labels:
[1] = compounds binding Alexa647 anti-His antibody – biochemical, small-molecule microarray, 635 nm fluorescence, artefact control for SMM control protein annotation, primary screen (AID 1128); conditions: higher = more signal;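 note: score merges feature fluorescence with signal-to-noise for each printed compound spot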
[2] = test system: Human papillomavirus type 1a E7 protein (residues 1-88); assay: HPV1a E7 small-molecule binders, primary screen, biochemical, small-molecule microarray, residues 1-88, 635 nm (AID 1129); conditions: small-molecule microarray binding, fluorescence 635 nm; higher = more signal
[3] = target: Focal adhesion kinase 1 (Homo sapiens) (UniProt Q05397); assay: PTK2 protein binding on printed compound slides – biochemical, small-molecule microarray, 635/667 nm fluorescence, BSA, DTT, primary screen (AID 1130); conditions: 635 nm fluorescence, higher = more signal;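 note: composite of spot emission at 667 nm and signal to noise over triplicate slides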
[4] = test system: Fibrinogen (Alexa647-labelled); assay: Alexa647-fibrinogen binding to printed small molecules – biochemical, small-molecule microarray, 635/667 nm fluorescence, artefact control for SMM control-protein annotation, profiling panel (AID 1131); conditions: fibrinogen-A647 binding fluorescence, higher = more signal;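 note: z-score merges 667 nm fluorescence with per-spot signal-to-noise over triplicate slides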
[5] = target: Follistatin (Homo sapiens) (UniProt P19883); assay: FST protein binding to printed compounds – biochemical, small-molecule microarray, 635/667 nm fluorescence, primary screen (AID 1132); conditions: 635 nm fluorescence, higher = more signal
[6] = target: Fibroblast growth factor 2 (Homo sapiens) (UniProt P09038); assay: basic fibroblast growth factor binding to printed compounds – biochemical, small-molecule microarray, 635/667 nm fluorescence, primary screen (AID 1133); conditions: FGF2, fluorescence 635/667, higher = more signal
[7] = JC-1 mitochondrial potential readout, lung cancer cells – cell-based, A549, JC-1 fluorescence, basal, 24 h, 100 nL, profiling panel (AID 1138); conditions: higher = more signal;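 note: A549 lung adenocarcinoma cells under basal conditions with no added stimulus; test concentration not given here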
Lefty1 = Lefty1 protein binding to printed compounds – biochemical, small-molecule microarray, 635/667 nm fluorescence, primary screen (AID 1139); conditions: fluorescence 635/667, higher = more signal
[8] = test system: wheat germ agglutinin (Triticum aestivum), Alexa647-labelled; assay: Alexa647-WGA lectin binding to printed small molecules – biochemical, small-molecule microarray, 635/667 nm fluorescence, artefact control for SMM control-protein annotation, profiling panel (AID 1140); conditions: WGA-A647 binding, 635 nm fluorescence, higher = more signal;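 note: score merges 667 nm feature emission with signal to noise over triplicate slides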
[9] = target: Luciferin 4-monooxygenase (Photinus pyralis) (UniProt P08659); assay: inhibition of purified Photinus pyralis luciferase – biochemical, luminescence, purified enzyme, 2006 set, primary screen (AID 1141); conditions: purified firefly luciferase, SteadyGlo luminescence, 30 min; higher = more signal, called active from +8 up or from −8 down;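 note: cell-free assay with purified firefly luciferase at 100 ng per well in PBS; test concentration not given here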
[10] = test system: Wnt5a (protein binding on small-molecule microarray); assay: small molecules binding Wnt5a protein – biophysical, small-molecule microarray, 635/667 nm fluorescence, primary screen (AID 1142); conditions: 635 nm fluorescence, higher = more signal;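 note: fluorescence read at 667 nm with signal to noise per printed feature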
[11] = ATP-based viability of Huh7 replicon cells – cell-based, CellTiter-Glo luminescence, basal, 48 h, cytotoxicity control for HCV replication inhibitor project, primary screen (AID 1143); conditions: higher = more signal, called active from +8 up or from −8 down;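 note: Huh7 hepatoma cells carrying a hepatitis C replication reporter with no stimulus; test concentration not given here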
[12] = Pseudomonas biofilm growth suppression – PAO1 strain, BacTiter-Glo luminescence, LB-PBS, primary screen (AID 1144); conditions: P. aeruginosa PAO1 biofilm, 12 h, higher = more signal
[13] = basal CRE-LacZ reporter activity in PC12 – cell-based, unstimulated, primary screen (AID 1145); conditions: no forskolin, luminescence, 4.5 h, higher = more signal, called active from +8 up or from −8 down
[14] = forskolin-driven CRE-LacZ activity in PC12 – cell-based, CRE-LacZ reporter, forskolin-stimulated, primary screen (AID 1146); conditions: luminescence, 4.5 h, higher = more signal, called active from +8 up or from −8 down;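 note: PC12 cells with 6xCRE LacZ reporter stimulated by forskolin 10 µM; beta-galactosidase reporter signal reflecting CREB driven transcription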
[15] = target: Streptavidin (Streptomyces avidinii) (UniProt P22629); assay: compounds binding control protein streptavidin – biophysical, small-molecule microarray, 635/667 nm fluorescence, artefact control for SMM compound annotation, primary screen (AID 1147); conditions: higher = more signal;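 note: signal reflects streptavidin binding to arrayed compounds as a control protein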
[16] = probe aInhba binding on compound microarray – biochemical, small-molecule microarray, 635/667 nm fluorescence, primary screen (AID 1148); conditions: higher = more signal;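 note: score merges 667nm spot fluorescence with signal-to-noise for antibody binding to printed compounds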
Torsin-1A (Homo sapiens) [17] = target: Torsin-1A (Homo sapiens) (UniProt O14656); assay: TOR1A wild-type binding on microarray – cell lysate, small-molecule microarray, lysate, 635/667 nm, primary screen (AID 1149); conditions: COS7 hTOR1A-WT lysate, 635 nm fluorescence, higher = more signal
Torsin-1A (Homo sapiens) [18] = target: Torsin-1A (Homo sapiens) (UniProt O14656); assay: torsin A mutant lysate binding on microarrays – cell lysate, small-molecule microarray, COS7 lysate, 635/667 nm fluorescence, primary screen (AID 1150); conditions: COS7 hTOR1A mutant lysate, 635 nm fluorescence, higher = more signal;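 note: score pools 667 nm emission and signal to noise measuring lysate protein binding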
[19] = test system: Sonic hedgehog protein (Shh); assay: Sonic hedgehog microarray binding compounds – biochemical, small-molecule microarray, 635/667 nm fluorescence, primary screen (AID 1151); conditions: 635 nm fluorescence, higher = more signal;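 note: Shh protein binding to compounds spotted on small-molecule microarray slides; score combines spot fluorescence intensity with signal-to-noise across triplicate slides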

Luciferin 4-monooxygenase (Photinus pyralis), sequence (P08659 whole entry, looked up): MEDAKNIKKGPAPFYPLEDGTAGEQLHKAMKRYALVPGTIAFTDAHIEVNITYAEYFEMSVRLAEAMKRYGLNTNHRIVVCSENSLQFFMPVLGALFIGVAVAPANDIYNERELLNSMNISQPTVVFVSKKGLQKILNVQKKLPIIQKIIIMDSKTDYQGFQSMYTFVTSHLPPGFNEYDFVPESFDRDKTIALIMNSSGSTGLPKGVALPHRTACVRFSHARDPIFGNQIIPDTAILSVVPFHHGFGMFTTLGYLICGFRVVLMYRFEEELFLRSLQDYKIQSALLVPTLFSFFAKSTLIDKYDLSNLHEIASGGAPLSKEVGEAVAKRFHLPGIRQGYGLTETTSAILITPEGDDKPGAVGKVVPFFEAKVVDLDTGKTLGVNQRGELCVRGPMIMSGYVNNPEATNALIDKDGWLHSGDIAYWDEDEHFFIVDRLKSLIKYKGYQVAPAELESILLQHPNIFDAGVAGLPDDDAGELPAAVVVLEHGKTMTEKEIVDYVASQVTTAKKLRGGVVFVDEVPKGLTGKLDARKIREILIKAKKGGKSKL
Fibroblast growth factor 2 (Homo sapiens), sequence (P09038 whole entry, looked up): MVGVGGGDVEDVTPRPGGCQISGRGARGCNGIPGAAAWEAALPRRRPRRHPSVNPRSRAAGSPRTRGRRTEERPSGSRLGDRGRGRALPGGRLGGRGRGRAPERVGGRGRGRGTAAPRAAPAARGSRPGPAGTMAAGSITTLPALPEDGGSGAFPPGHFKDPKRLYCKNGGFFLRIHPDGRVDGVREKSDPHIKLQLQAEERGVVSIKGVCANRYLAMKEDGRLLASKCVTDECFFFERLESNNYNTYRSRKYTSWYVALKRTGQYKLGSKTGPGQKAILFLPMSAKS
Follistatin (Homo sapiens), sequence (P19883 whole entry, looked up): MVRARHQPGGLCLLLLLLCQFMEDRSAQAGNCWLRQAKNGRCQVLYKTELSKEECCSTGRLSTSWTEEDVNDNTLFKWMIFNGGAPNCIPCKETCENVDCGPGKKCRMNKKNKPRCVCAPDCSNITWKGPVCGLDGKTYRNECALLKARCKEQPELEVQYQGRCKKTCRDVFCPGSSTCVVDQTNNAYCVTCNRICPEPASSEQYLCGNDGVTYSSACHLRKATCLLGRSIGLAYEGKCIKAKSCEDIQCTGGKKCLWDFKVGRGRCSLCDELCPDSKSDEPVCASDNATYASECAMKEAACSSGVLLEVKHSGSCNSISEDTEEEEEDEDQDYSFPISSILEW
Streptavidin (Streptomyces avidinii), sequence (P22629 whole entry, looked up): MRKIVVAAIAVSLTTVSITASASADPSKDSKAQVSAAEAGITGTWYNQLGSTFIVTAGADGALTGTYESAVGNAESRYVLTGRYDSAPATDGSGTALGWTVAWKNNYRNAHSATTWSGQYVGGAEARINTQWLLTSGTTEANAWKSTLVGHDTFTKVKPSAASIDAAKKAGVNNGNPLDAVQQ
Torsin-1A (Homo sapiens), sequence (O14656 whole entry, looked up): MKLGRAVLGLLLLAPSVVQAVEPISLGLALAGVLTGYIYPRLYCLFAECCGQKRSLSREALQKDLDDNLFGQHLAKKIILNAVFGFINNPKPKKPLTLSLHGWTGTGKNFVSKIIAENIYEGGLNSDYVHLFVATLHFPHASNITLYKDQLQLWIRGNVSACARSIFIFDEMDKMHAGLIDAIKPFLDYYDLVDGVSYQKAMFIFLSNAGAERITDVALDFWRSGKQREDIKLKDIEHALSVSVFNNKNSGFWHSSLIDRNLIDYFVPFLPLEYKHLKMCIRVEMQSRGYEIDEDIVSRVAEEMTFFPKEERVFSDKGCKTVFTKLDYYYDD
Focal adhesion kinase 1 (Homo sapiens), sequence (Q05397 whole entry, looked up): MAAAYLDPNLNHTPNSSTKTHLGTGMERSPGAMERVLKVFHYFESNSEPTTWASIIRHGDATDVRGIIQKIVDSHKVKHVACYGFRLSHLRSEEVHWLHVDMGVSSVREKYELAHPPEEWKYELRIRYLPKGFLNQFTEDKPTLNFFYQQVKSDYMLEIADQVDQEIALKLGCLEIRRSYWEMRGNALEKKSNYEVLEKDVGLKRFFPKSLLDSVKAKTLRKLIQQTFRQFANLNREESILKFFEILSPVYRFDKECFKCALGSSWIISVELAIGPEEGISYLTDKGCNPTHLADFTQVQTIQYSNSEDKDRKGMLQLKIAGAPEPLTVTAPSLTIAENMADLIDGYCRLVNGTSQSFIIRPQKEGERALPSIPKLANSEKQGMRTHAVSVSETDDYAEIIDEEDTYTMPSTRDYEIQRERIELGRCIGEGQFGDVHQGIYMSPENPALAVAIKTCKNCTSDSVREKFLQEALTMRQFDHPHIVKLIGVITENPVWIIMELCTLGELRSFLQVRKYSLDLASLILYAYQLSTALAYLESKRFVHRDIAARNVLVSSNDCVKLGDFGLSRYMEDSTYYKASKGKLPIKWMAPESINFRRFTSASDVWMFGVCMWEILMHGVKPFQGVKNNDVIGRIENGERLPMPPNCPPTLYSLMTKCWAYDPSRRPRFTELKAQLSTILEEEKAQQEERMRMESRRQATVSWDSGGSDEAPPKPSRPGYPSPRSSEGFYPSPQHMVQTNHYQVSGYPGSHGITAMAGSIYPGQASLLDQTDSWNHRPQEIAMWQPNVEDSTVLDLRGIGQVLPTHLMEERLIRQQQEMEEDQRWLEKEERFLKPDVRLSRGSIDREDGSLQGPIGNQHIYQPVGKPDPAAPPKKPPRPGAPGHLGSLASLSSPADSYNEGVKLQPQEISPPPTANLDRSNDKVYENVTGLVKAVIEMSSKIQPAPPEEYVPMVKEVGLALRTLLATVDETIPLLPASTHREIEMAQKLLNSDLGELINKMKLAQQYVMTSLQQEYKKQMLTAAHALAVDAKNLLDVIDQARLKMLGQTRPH

| Structure (SMILES) | composite z-score [1] | composite z-score [2] | composite z-score [3] | composite z-score [4] | composite z-score [5] | composite z-score [6] | z-score [7] | composite z-score (Lefty1) | composite z-score [8] | z-score [9] | composite z-score [10] | z-score [11] | z-score [12] | z-score [13] | z-score [14] | composite z-score [15] | composite z-score [16] | composite z-score (Torsin-1A (Homo sapiens) [17]) | composite z-score (Torsin-1A (Homo sapiens) [18]) | composite z-score [19] |
| --- | --- | --- | --- | --- | --- | --- | --- | --- | --- | --- | --- | --- | --- | --- | --- | --- | --- | --- | --- | --- |
| CC1CC/C=C\[C@H]2OC34C=CCN(c5ccc6ccccc6c5)C(=O)[C@H]3N(CCCCCO)C(=O)[C@@H]4C2C(=O)O1 (stereo not given in full) | -0.946 | -0.824 | -0.673 | -2.2 | -1.02 | -1.65 | 0.987 | -0.994 | -0.0369 | -0.391 (inactive) | -1.12 | 0.385 (inactive) | 0.669 (inactive) | 0.333 (inactive) | -0.233 (inactive) | -1.72 | -0.233 | -1.03 | -1.19 | -1.18 |
| Cc1c(NC(=O)/C(C#N)=C/C=C/c2ccccc2)c(=O)n(-c2ccccc2)n1C | 0.378 | 0.466 | -0.358 | 0.68 | 0.58 | 0.366 | -0.158 | 0.451 | 0.343 | -5.86 (inactive) | 0.17 | -0.328 (inactive) | 0.374 (inactive) | -0.967 (inactive) | -0.733 (inactive) | 0.783 | 0.0018 | 0.172 | 0.426 | 0.522 |
| C=CC[C@]1(C(=O)NCCN2CCOCC2)N=C(c2ccc(OCCCO)cc2)O[C@H]1c1ccccc1N=[N+]=[N-] | 1.5 | 1.16 | 0.0147 | 0.772 | 1.32 | 0.931 | 0.98 | -0.367 | 0.455 | -8.62 (active) | 0.038 | -1.76 (inactive) | 0.672 (inactive) | 2.66 (inactive) | -1.37 (inactive) | 1.23 | 0.126 | 0.17 | -0.0097 | 0.255 |
| CC(=O)N1Cc2ccccc2C[C@@]2(N=C(c3ccc(OCCCO)cc3)O[C@H]2c2ccccc2)C1=O | 2.65 | 1.17 | 0.52 | 0.657 | 1.41 | 1.66 | 0.592 | 0.63 | 1.1 | -2.32 (inactive) | 0.604 | -4.03 (inactive) | -0.519 (inactive) | 1.53 (inactive) | -0.634 (inactive) | 0.326 | 0.482 | 0.513 | 1.17 | 1.69 |
| CC(C)N1C(=O)c2ccccc2[C@](C)(C(=O)NCCCN(C)C)[C@@H]1c1ccc(CO)cc1 | -0.439 | 0.717 | 2.34 | 0.562 | -0.106 | -0.224 | 0.256 | -0.573 | 0.231 | -0.562 (inactive) | -0.265 | 0.17 (inactive) | 0.352 (inactive) | -0.0888 (inactive) | -0.297 (inactive) | 0.578 | -0.204 | 3.98 | 3.56 | 0.0142 |
| Cc1ccc([C@H]2C(C(=O)O)=C[C@@H](C(C)C)N2S(=O)(=O)c2ccc(C)cc2)cc1 | 1.96 | 1.29 | 1.3 | 0.956 | 0.126 | -0.376 | -0.209 | -0.297 | 0.133 | 1.85 (inactive) | -0.167 | 0.0491 (inactive) | 0.633 (inactive) | -0.424 (inactive) | 1.01 (inactive) | 0.946 | 0.0173 | -0.165 | 0.28 | -0.542 |
| CCOC(=O)C[C@H]1[C@H](OC(=O)c2ccccc2-c2ccccc2)[C@@H](NC(=O)c2ccc(-c3ccccc3)cc2)c2cc(OCCCO)ccc2N1C(=O)c1ccccc1 | 0.426 | 0.78 | 0.177 | 0.58 | 0.77 | 0.466 | 1.39 | 0.935 | 0.17 | -0.0993 (inactive) | 0.0187 | -0.134 (inactive) | 0.945 (inactive) | 3.85 (inactive) | -1.14 (inactive) | 0.236 | 0.0569 | -0.29 | 0.272 | 0.684 |
| Cc1cccc(/C=C/C=O)c1 | -0.109 | -0.115 | 0.0048 | 0.458 | 0.198 | -0.163 | 0.538 | -0.119 | 0.718 | -0.953 (inactive) | -0.0267 | 0.585 (inactive) | 0.16 (inactive) | 0.0924 (inactive) | -0.0647 (inactive) | 1.04 | -0.0963 | -0.782 | -0.295 | 0.0638 |
| [N-]=[N+]=NCc1ccccc1C[C@]1(C(=O)NCCN2CCOCC2)N=C(c2ccc(OCCCO)cc2)O[C@H]1c1ccccc1CN=[N+]=[N-] | 1.09 | 1.21 | 1.43 | 0.99 | 1.11 | 0.783 | 0.963 | 0.886 | 0.495 | 0.203 (inactive) | 0.888 | -6.14 (inactive) | -1.12 (inactive) | 1.34 (inactive) | -0.887 (inactive) | 0.803 | 0.0155 | 0.0892 | 0.938 | 1.45 |
| COCCOC(=O)N1C(=O)[C@@]2(c3ccccc31)[C@H](c1ccc(O)cc1)N1[C@H](c3ccccc3)[C@H](c3ccccc3)OC(=O)[C@H]1[C@@H]2C(N)=O | -0.445 | -0.218 | -0.046 | -1.35 | -0.601 | -0.239 | 0.181 | -0.0341 | -0.0601 | -0.144 (inactive) | -0.235 | -1.34 (inactive) | 0.0439 (inactive) | 0.208 (inactive) | 1.88 (inactive) | -0.516 | -0.128 | -1.04 | 0.619 | -0.218 |
